Measured values from PubChem BioAssay (NCATS).
Records with an inconclusive call do not appear. Unmarked numbers belong to inactive results. Active and inactive are the calls of the source. Calls come from the whole dose curve; as a rule, active = well fitted cell-killing curve with a large enough effect; inconclusive = small, poorly fitted or top-dose-only effect, or effect the other way; inactive = no such curve, though single readings can be large or run the other way.

Columns and labels:
[1] = Viability qHTS for spleen associated tyrosine kinase inhibitor (SYKi) naive MV4-11 cells (AID 1963823); note: nearly all actives have a fitted effect of over 40% in size
Procedure, shortened: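 In this viability screen, compounds acted on SYK inhibitor naive MV4-11 cells for three days (72 hr, 37 C). Remaining viable cells were measured by CellTiter-Glo luminescence following a 10 min room-temperature development.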

[2] = Viability qHTS for spleen associated tyrosine kinase inhibitor (SYKi) drug resistant MV4-11 cells (AID 1963824); note: nearly all actives have a fitted effect of over 35% in size
Procedure, shortened: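 CellTiter-Glo luminescence, read 10 min after reagent addition, reports viability after a 72 hr compound exposure. Cells are an MV4-11 line made resistant to SYK inhibition, seeded at 500 per well onto compound-containing plates.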
Potency is the fitted concentration of half-maximal effect.

SMILES	Potency [1]	Potency [2]	viability (% of control) [1]	viability, % of control [2]
C=CC(C)(CC/C=C(\C)C(=O)OC)OC1OC(COC(=O)CC(C)(O)CC(=O)O)C(O)C(O)C1O (centres undefined)	inactive	inactive		
O=C(Nc1ccc(CN2CCOCC2)cc1)c1ccc(-c2cccc(Cl)c2)o1	8.2 µM (active)	9.2 µM (active)		
CC[C@@H]([C@H](C)O)n1ncn(-c2ccc(N3CCN(c4ccc(OC[C@@H]5CO[C@@](Cn6cncn6)(c6ccc(F)cc6F)C5)cc4)CC3)cc2)c1=O	11.9 µM (active)	6.68 µM (active)		
COCCNCc1ccc(-c2cc3nccc(Oc4ccc(NC(=S)NC(=O)Cc5ccc(F)cc5)cc4F)c3s2)nc1	0.0164 µM (active)	0.0259 µM (active)		
C[C@@H]1O[C@@H](O[C@H]2[C@H](O[C@H]3[C@H](O[C@H]4CC[C@@]5(C)C(CC[C@]6(C)C5CC=C5[C@@H]7CC(C)(C)C[C@@H](O)[C@]7(C)CC[C@]56C)[C@@]4(C)CO)O[C@H](C(=O)O)[C@@H](O)[C@@H]3O)O[C@H](CO)[C@H](O)[C@@H]2O)[C@H](O)[C@H](O)[C@H]1O (some centres undefined)			74.1% [at 9.25 µM]	80.3% [at 9.25 µM]
CC(=O)C1=CCC2C3CCC4CC(O[C@@H]5O[C@H](CO)[C@@H](O[C@@H]6O[C@@H](C)[C@H](O)[C@@H](O)[C@H]6O)[C@H](O)[C@H]5O[C@@H]5O[C@H](CO)[C@@H](O)[C@H](O)[C@H]5O)CCC4(C)C3CCC12C (some centres undefined)	inactive	inactive		
Nc1ncnc2c1nc(Cl)n2C1OC2COP(=O)(O)OC2C1O (centres undefined)	0.517 µM (active)	0.461 µM (active)		
